Assay results: PubChem BioAssay AID1025 (Sanford-Burnham Center for Chemical Genomics, 2008)
The whole screen tested about 96,000 compounds, of which fewer than 10 were called active.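 The calls were made as follows: active = activation factor of at least 2 at 5 µM in the primary screen; inactive = the rest.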 A selection follows.

What follows are molecules tested against Cytochrome P450 2C19 (Homo sapiens) (UniProt P33261) (assay: enhancers of cytochrome P450 2C19 turnover – biochemical, luminescence, primary screen (AID 1025;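 also: 0 = wells with 2.5 mM tranylcypromine and 1 = vehicle-only wells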)). Settings: recombinant CYP2C19, luciferin-H EGE luminescence; at 5 µM; hits give high values; 0 = fully inhibited enzyme, 1 = untreated enzyme.
Cytochrome P450 2C19 (Homo sapiens), sequence (P33261 whole entry, looked up): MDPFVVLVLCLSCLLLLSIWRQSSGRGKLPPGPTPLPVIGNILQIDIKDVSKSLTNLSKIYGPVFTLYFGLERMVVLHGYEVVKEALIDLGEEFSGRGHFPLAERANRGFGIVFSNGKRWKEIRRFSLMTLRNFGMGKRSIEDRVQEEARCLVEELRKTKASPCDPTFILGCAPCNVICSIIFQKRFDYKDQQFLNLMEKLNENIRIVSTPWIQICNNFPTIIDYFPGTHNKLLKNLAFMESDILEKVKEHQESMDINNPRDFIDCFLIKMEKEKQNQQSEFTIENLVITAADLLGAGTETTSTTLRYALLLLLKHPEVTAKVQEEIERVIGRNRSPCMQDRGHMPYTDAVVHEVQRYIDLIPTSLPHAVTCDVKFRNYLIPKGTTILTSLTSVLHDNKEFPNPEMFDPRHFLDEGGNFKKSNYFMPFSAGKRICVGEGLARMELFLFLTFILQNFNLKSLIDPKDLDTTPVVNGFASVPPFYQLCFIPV

Activation factor, inactive:
CCc1ccc(CNC(=O)C2CCCN(c3nc4ccccc4o3)C2)cc1 (stereo not drawn) 0.3
CCn1cc(C(=O)N/N=C(/C)c2ccc(F)cc2)c(=O)c2cc(F)c(N3CCCC3)cc21 0.6
O=C(Nc1cccc(-c2nc3ncccc3o2)c1)c1ccco1 0.9
COc1ccccc1NC(=O)[C@H](COCc1ccccc1)NC(=O)OC(C)(C)C 0.5
CN=C1SC(CC(=O)Nc2ccc(C(=O)O)cc2)C(=O)N1C (stereo not drawn) 1
O=C(c1ccco1)N1CCN(C(=O)C2CCCN(S(=O)(=O)c3cccc4nsnc34)C2)CC1 (stereo not drawn) 1
COc1ccc(NC(=O)Cn2c(-c3ccc(OC)cc3)cn(-c3ccc(C)cc3)c2=O)cc1 1
O=C(N/N=C/c1ccc(O)cc1)/C(=C/c1ccc([N+](=O)[O-])cc1)NC(=O)c1ccccc1 0.9
CSc1ccc(C#N)cc1NC(=O)c1cccc(Cl)c1 0.8
Cc1ccc(S(=O)(=O)N(CC(=O)NCCSC2CCCCC2)c2ccccc2F)cc1 1
CC(c1ccco1)N(C(=O)COc1ccccc1[N+](=O)[O-])c1ccccn1 (stereo not drawn) 0.6
C=CCn1c(SCC(=O)NCc2ccccc2)nnc1-c1cc(Br)ccc1O 0.1
O=C(Nc1nccs1)c1cc(S(=O)(=O)N2CCOCC2)c(Cl)cc1Cl 0.9
CC(C)CCOc1ccc(C(=O)C[N+]2(C)CCOCC2)cc1 0.9
O=C(N/N=C/C=C/c1ccccc1)C1CC1(c1ccccc1)c1ccccc1 (stereo not drawn) 1.2
COCCNC(=O)COc1ccccc1C 1
COc1ccccc1NC(=O)COc1ccc(C(=O)OCC(=O)N(C(C)C)C(C)C)cc1OC 0.4
CCCN1Cc2cccc(C(=O)Nc3ccc(S(=O)(=O)N4CCCCCC4)cc3)c2C1=O 0.8
Cc1cccc(C)c1-n1c(C)cc(/C=C2\C(=O)NN(c3ccccc3)C2=O)c1C 0.6
Cc1ccc(SCCC(=O)OCC(=O)Nc2ncc(Cl)cc2Cl)cc1 0.8
COc1ccc(NCc2nnc(SCc3ccccc3)n2-c2ccc(OC)cc2)cc1 0.1
COc1ccc(-c2cc3nc(C)c(CCC(=O)NC(C)CCc4ccco4)c(C)n3n2)c(OC)c1 (stereo not drawn) 0.7
O=C(COc1cc(Cl)c(Cl)cc1Cl)NC(=O)NC1CCCC1 1.1
CCCCCN1CC(O)=C(c2nc(-c3ccc(Cl)cc3)cs2)C1=N 0.9
Cc1ccc(-n2c(SCC(=O)NCc3ccc4c(c3)OCO4)nnc2-c2cccnc2)c(C)c1 0.7
CCCCNC(=O)CSc1nc2ccc(NC(=O)CSc3nnc(COc4ccccc4C)n3C)cc2s1 0.8
CSc1nc2ccccc2cc1/C=C(\C#N)c1ccc(Cl)cc1Cl 0.9
Cc1nnc(SCC(=O)Nc2ncc3c(n2)CC(C)(C)CC3=O)s1 1
O=C(Nc1ccc2c(c1)OCCO2)C(c1ccc(F)cc1)N1CCCCC1 (stereo not drawn) 0.4
COc1cc(C2C(C(=O)OCCC#N)=C(C)NC3=C2S(=O)(=O)c2ccccc23)cc(OC)c1OC (stereo not drawn) 0.8
CCCCN1C(=O)CC(N2CCOCC2)C1=O (stereo not drawn) 1
O=c1c2ccccc2nc2n1C1(CCCCC1)Cc1ccccc1-2 0.3
Cc1ccc(OCc2nnc(NC(=O)OCC(C)C)s2)cc1 0.9
Cc1csc(=NC(=O)c2ccccc2)n1CCO 0.5
CSC1=N/C(=C\c2ccc3c(c2)OCO3)C(=O)S1 1
CC(C)(C)c1cc2cccnc2n1Cc1cccc(F)c1 0.9
CCNC(=S)Nc1cccc(Cl)c1C 0.5
CN1CCN(c2ccc([N+](=O)[O-])c(Sc3nc4ccccc4[nH]3)c2)CC1 0.7
CC/C(C)=N/Nc1nc2sc3c(c2c(=O)[nH]1)CC(C)(C)OC3 0.6
CCC(=O)Nc1ccc(C(=O)Nc2cccc(OC)c2)cc1 1
C=CCn1c(SCC(=O)c2c(N)n(C)c(=O)n(C)c2=O)nc2sc(CC)cc2c1=O 1
COc1ccc(-c2nc3ccccc3n2CCC(C)C)cc1OC 0.4
CC(C)Oc1ccc(C(=O)NC(C)(C)CO)cc1 1
COc1ccc(C(=O)Nc2ncc3c(n2)-c2ccccc2CC3)cc1 0.9
O=C(Nc1cccc2ccccc12)c1onc2c1CCCC2 0.9
FC(F)(F)c1ccc2nnc(-c3c(Cl)cccc3Cl)n2c1 0.7
Cc1cc(C(=O)OCC(=O)Nc2ccc(F)c(F)c2)c(C)o1 0.1
Cc1nnc(SCC(=O)NC(=O)NC2CCCC2)n1N 1
Cc1ccc(-c2csc(N(Cc3ccco3)C(=O)c3cccs3)n2)cc1 0.3
O=C(c1ccccc1Oc1ccccc1)N1CCN(c2ccc(F)cc2)CC1 0.1
O=C1N=C(N2CCCC2)S/C1=C\c1cccc(Br)c1 0.4
Cc1noc(C)c1COC(=O)c1cc2ccccc2cc1O 0.1
Cc1nnc(OCC(=O)NCCC2=CCCCC2)c2ccccc12 0.4
CCOCCCNC(=O)C(NC(=O)CNC(=O)c1ccccc1)c1ccc(C)cc1 (stereo not drawn) 1.1
Nn1c(SCC(=O)NC2CCCC2)nnc1-c1ccccc1F 0.8
CCN(CC)Cc1csc2ccc(Br)cc12 0.9
CN(C)c1ccc(CNC2C3CC4CC(C3)CC2C4)cc1 (stereo not drawn) 0.2
FC(F)(F)c1cccc(-c2cc3ccccc3nc2N2CCCC2)c1 0.8
COc1ccc2[nH]c(=O)c(CNc3ccc(C)c(C)c3)cc2c1 0.8
Cn1nc(C(F)(F)F)c(C(=O)Nc2cccc(C(F)(F)F)c2)c1SCc1ccc(Cl)cc1 0.1
Cc1ccc(/C=N\n2c(-c3ccccc3)n[nH]c2=S)s1 1
CCCCCCOc1ccc(OC(=O)c2cccnc2)cc1 0.8
O=S(=O)(c1cnccc1N1CCN(/N=C/c2ccc(Br)cc2)CC1)N1CCCCC1 1.1
